In ChEMBL document CHEMBL4513216, “Probing the Open Global Health Chemical Diversity Library for Multistage-Active Starting Points for Next-Generation Antimalarials” (ACS Infect Dis, 2020):
Hit rate of the full screen: of about 65,000 compounds, about 2,100 (3.2%) showed an effect of 50% or more. The median lay at about -52%. The sample holds strong results, similar compounds and a random draw of the others, so the mix is not that of the screen.

What follows are compounds tested on Plasmodium falciparum (assay: Screen against P. falciparum Asexual Blood Stage (ABS), at 5uM). Settings: tested at 5 uM.
Format: functional, Dd2

Compared with O=C(c1ccsc1)N1C[C@@H]2CCN(c3cccnc3)C[C@@H]2C1, c1cncc(OCc2n[nH]c3c2CN(Cc2cccs2)C3)c1 is lower in INHIBITION: -7.89% for the first, -109% for the second.

First: O=C(NCC1CCS(=O)(=O)C1)N1CCN(c2cnccn2)CC1 (configuration not stated)
Second: CS(=O)(=O)C1(C(=O)NC2CCc3nccn3C2)CCCC1 (configuration not stated)
The INHIBITION of the first is lower: -123% for the first, -105% for the second.

Compared with CC(NC(=O)NCCCN(C)S(C)(=O)=O)c1ccc(F)cc1 (configuration not stated), O=C(NCC1(O)CCOCC1)c1ccc(F)cc1 is lower in INHIBITION: -109% for the first, -171% for the second.

Compared with COc1ccnc(N(C)Cc2csc(C)n2)n1, Cc1nc(CN(C)c2nccc(N(C)C)n2)cs1 is higher in INHIBITION: -49.6% for the first, 27.2% for the second.

First: Cc1cc(N(C)C)nc(N(C)Cc2csc(C)n2)n1
Second: Cc1nn(C)c(N(C)C)c1CNC1CCc2c(F)cccc21 (configuration not stated)
The INHIBITION of the first is higher: 51.4% for the first, -24.9% for the second.

Compared with OC1(Cn2ccc3ncccc32)CCN(Cc2cccs2)CC1, CN(C)C(=O)CN1C(=O)CCC12CCN(Cc1cccs1)CC2 is lower in INHIBITION: 4.9% for the first, -98% for the second.

Going from CC(=O)c1cccc(NCC(=O)NC(N)=O)c1 to CCN1CC(C)(C)CN(C(=O)CCc2ccccc2)CC1=O, the INHIBITION rises from -105% to -37%.

First: Cn1nc(C2CCCN(Cc3ccccc3)C2)c2nccnc21 (configuration not stated)
Second: OCCN1CCN(Cc2cnc3c(-c4ccccc4)cnn3c2)CC1
The INHIBITION of the first is lower: -26.5% for the first, 20.3% for the second.

Compared with COc1cccc(CNCc2ccnc(N3CCOCC3)c2)c1OC, N#Cc1cccc(CN2CCC3(CC2)CC(c2ccncc2)C(=O)N3)c1 (configuration not stated) is higher in INHIBITION: -35.6% for the first, -29.8% for the second.

Compared with COc1cccc(C2(C(=O)NC3CCc4nccn4C3)CCCC2)c1 (configuration not stated), COc1ccc(C2(C(=O)NC3CCc4nccn4C3)CCCC2)cc1 (configuration not stated) is lower in INHIBITION: 53.3% for the first, 47.5% for the second.

Going from Cc1ccc(-c2nc(CCNC(=O)NC3CCC(O)CC3)co2)cc1 (configuration not stated) to CNc1cncc(C2CCN(C(=O)c3coc(C)n3)CC2)n1, the INHIBITION rises from -137% to -43%.

First: CN(C)CC1(O)CCN(Cc2cnc3c(-c4ccccc4)cnn3c2)C1 (configuration not stated)
Second: c1ccc(-c2cnn3cc(CN4CCC5(CCO5)CC4)cnc23)cc1
The INHIBITION of the first is higher: 65% for the first, -302% for the second.

Going from COc1ccc(CN(Cc2ccsc2)CC2CCCO2)cn1 (configuration not stated) to Cc1cccc(CN2CCCC3(CCC(=O)N3CCN(C)C)CC2)n1 (configuration not stated), the INHIBITION rises from -101% to 45.5%.

First: CN(C)CCN1C(=O)CCC12CCN(Cc1cccs1)CC2
Second: O=C1CC2(CCNCC2)C(=O)N1Cc1ccc(F)cc1
The INHIBITION of the first is higher: 58.2% for the first, -53.4% for the second.

Going from NC(=O)c1ccc(CN2C(=O)C3(CCNCC3)Nc3ccccc32)cc1 to C=Cc1ccc(CN2C(=O)C3(CCNCC3)Nc3ccccc32)cc1, the INHIBITION rises from -3.53% to 87.7%.

Compared with N#Cc1cccc(CN2C(=O)c3ccccc3CS2(=O)=O)c1, N#Cc1cccc(CN2C(=O)C3(CCNCC3)Nc3ccccc32)c1 is higher in INHIBITION: -37.5% for the first, 67.9% for the second.
